The text below walks through data of PubChem BioAssay AID1777 (Sanford-Burnham Center for Chemical Genomics, 2009).

SMILES strings stand for the structures. Hit rate of the full screen: of about 280,000 compounds, about 50 (0.02%) were called active. This excerpt belongs to a sample that is enriched for actives. Potency and affinity values are given separately. Values without a mark were called inactive. Cut-off read from the data, not from the text of the source: active = activation above about 50% (passing the limit was not always enough); inactive = the rest.

Kappa-type opioid receptor (Homo sapiens), sequence (P41145 whole entry, looked up): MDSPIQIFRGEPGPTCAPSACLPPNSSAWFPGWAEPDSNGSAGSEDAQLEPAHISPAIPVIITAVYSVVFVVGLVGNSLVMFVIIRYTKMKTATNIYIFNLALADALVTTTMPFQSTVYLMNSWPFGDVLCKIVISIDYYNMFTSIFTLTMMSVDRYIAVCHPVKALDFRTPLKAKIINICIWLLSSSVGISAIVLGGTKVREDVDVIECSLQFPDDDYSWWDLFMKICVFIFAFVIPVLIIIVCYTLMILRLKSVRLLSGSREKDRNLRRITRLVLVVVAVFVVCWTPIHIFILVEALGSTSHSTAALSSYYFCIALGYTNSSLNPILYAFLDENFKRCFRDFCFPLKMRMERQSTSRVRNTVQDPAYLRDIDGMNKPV

The experiment addresses Kappa-type opioid receptor (Homo sapiens) (UniProt P41145). As to the kind of experiment: KOR agonists, beta-arrestin recruitment, primary screen, cell-based, luminescence, uHTS (AID 1777). The following applies: at 10 µM, hits give high values.
For `O=C1C2ON(c3ccccc3)C(c3cccnc3)C2C(=O)N1c1ccccc1` (centres undefined), the activation is -3.9%. In the case of `CCC(C)(C(=O)NC1CCCC1)N(C)C(=O)c1ccccn1` (centres undefined), the activation is -0.7%. In the case of `CCCN(Cc1cc2ccc(C)cc2[nH]c1=O)C(=O)c1ccccn1` it was 46.4%. In the case of `COc1ccc(NC2=NCCCCC2)cc1` it was -4.3%; in that of `COc1ccc(OC)c2[nH]c(=O)c(CCNC(=S)NC(C)(C)C)cc12`, -9%.

For the compound `COc1cccc(CN2CC(C(=O)N(C)Cc3nc(C)cs3)CCC2=O)c1` (centres undefined), the activation was -2.2%. Take `O=C(CSc1nnc(CNC(=O)c2c(F)cccc2F)o1)c1ccccc1`: the activation is 4.5%. Then `CCCNC(=O)NC(=O)CSc1nnc(-c2ccncc2)n1CC`, with -1.1%; and `CCC(C)(C(=O)NC1CCCCC1)N(Cc1cccs1)C(=O)c1ccc(=O)[nH]c1` (centres undefined), with -6.4%; and `COc1ccc(N2CCN(S(=O)(=O)CCNC(=O)COc3ccccc3OC)CC2)cc1`, with -4.1%. Then `CCCC(=O)NC(c1ccc(Cl)cc1Cl)c1ccc2cccnc2c1O` (centres undefined), with -5.3%; and `C=C(C)CSc1nnc2n(Cc3ccccc3)c(=O)c3c4c(sc3n12)CCC4`, with -1.4%. In the case of `O=C(c1ccc(=O)[nH]c1)N(Cc1ccco1)C1(C(=O)NC2CCCCC2)CCCCC1` it was -2.7%; in that of `Cc1ccc2[nH]c(=O)c(CN(C)C(=O)c3ccccn3)cc2c1`, -3.6%; in that of `CC1(C)Cc2c(cnn2-c2cccc(F)c2)C(NC(=O)c2csnn2)C1` (centres undefined), 5.1%.

With `Cc1cccc(N2CCN(C(=O)C(Cc3ccccc3)n3cccc3)CC2)c1C` (centres undefined), the activation was 81%. Then `CCCCN(Cc1cc2cc(OC)ccc2[nH]c1=O)C(=O)c1ccccn1`, with 40.3%; and `Cc1ccc(C(=O)NC(=S)Nc2cccc(NC(=O)c3ccccc3Cl)c2)cc1[N+](=O)[O-]`, with 1.9%; and `O=C(NCc1ccccc1)c1ccc(N2C(=O)C3CCCCC3C2=O)cc1` (centres undefined), with -2.4%. As for `CC(=O)c1sc(N/N=C\c2ccc(Br)cc2)nc1C`, the activation was 3.5%. In the case of `CCC(C)(C(=O)NC1CCCC1)N(Cc1cccs1)C(=O)Cc1cccs1` (centres undefined) it was -0.9%.

`O=C(c1ccc(Cl)cc1)N(Cc1ccc(Br)cc1)N1C(=O)CCC1=O`: the activation was 1.3%. Take `Cc1c(NC(=O)c2cccc(S(=O)(=O)N3CCOCC3)c2)c(=O)n(-c2ccccc2)n1C`: the activation is -7.9%. Take `C=CCSc1nc(C)c(CCC(C)C)c(=O)[nH]1`: the activation was -2.2%.

Take `CC(C)OCCCNC(=O)C(Cc1ccccc1)NS(=O)(=O)c1ccc2c(c1)CCC(=O)N2` (centres undefined): the activation was 0.5%. In the case of `Cc1ccc(O)c(C(=O)c2cnn(C(=O)COc3ccc(Cl)cc3)c2)c1` it was 0.1%; in that of `O=C(CSc1nc2ccc([N+](=O)[O-])cc2[nH]1)c1ccc2ccccc2c1`, -0.1%. In the case of `C=CCn1c(-c2cccs2)nc2nc3ccccc3nc21` it was -4.6%; in that of `CCC(C)(C(=O)NC1CCCCC1)N(C)C(=O)c1ccccn1` (centres undefined), 1.2%.

Consider `CCOc1ccc(-n2nnc3c(=O)n(CC(=O)c4ccccc4)cnc32)cc1`, for which the activation was 52.9% (active). Turning to `CCCN(Cc1cc2cc(C)ccc2[nH]c1=O)C(=O)c1ccccn1`, the activation was 9.9%.

For `CC(C)(C)c1cc(C(=O)NC2CC2)n(Cc2ccc(F)cc2)n1`, the activation was -4.7%. Take `CN=C1SC(CC(=O)Nc2ccccc2F)C(=O)N1/N=C/c1ccc(O)c(OC)c1` (centres undefined): the activation is 14.6%. As to `O=C(Cc1ccc([N+](=O)[O-])cc1)N/N=C/c1ccccc1F`, the activation is -4.4%.
